Source: PubChem BioAssay

test: A549 cell viability effects, profiling panel, calcein-AM fluorescence, 48 h, basal (AID 1162); conditions: higher = more signal; also: test concentration not given here

Compound | z-score
COc1cc(Cc2cc3c(c(-c4ccccc4)n2)[Si](C(C)C)(C(C)C)OC3)cc(OC)c1OC | 0.24
COCCOC(=O)N1C(=O)[C@@]2(c3cc(C#CCC(C(=O)OC)C(=O)OC)ccc31)[C@H](C(N)=O)[C@H]1C(=O)O[C@H](c3ccccc3)[C@H](c3ccccc3)N1[C@@H]2c1ccccc1OCCO | 1.3
C[C@@]1([C@@H](NS(=O)(=O)c2cccc3cccnc23)c2ccc(-c3ccccc3)cc2)C[C@H]1C1CCCCC1 | -1
C=C(C(=O)CC[C@@H](OC(=O)c1ccccc1-c1ccccc1C(=O)O)c1ccc(CO)o1)C(C)C | -0.656
CCOC(=O)C1=CCC(c2cccn2C(=O)OC(C)(C)C)N(S(=O)(=O)c2ccc(C)cc2)C1 (stereo unspecified) | -0.982
O=C1N(Cc2ccccc2)c2ccccc2C[C@@]12N=C(c1ccc(OCCCO)cc1)O[C@H]2c1ccccc1 | -1.32
Cc1ccc(S[C@]2(C(=O)NC3CC3)CC(=O)N(C3Cc4ccccc4C3)[C@@H]2c2ccc(CO)cc2I)cc1 | 0.828
CCc1cccc(NC(=O)O[C@H]2[C@H](OC(=O)Nc3ccccc3-c3ccccc3)[C@H](OC(=O)Nc3ccccc3-c3ccccc3)[C@@H](OC)O[C@@H]2CO)c1 | -2.01
CC(C)C[C@H]1NC(=O)CNC(=O)[C@@]23C(=O)N[C@@H](Cc4ccccc4)C2[C@H](C)[C@@]2(C)O[C@H]2C3/C=C/C/C=C\CNC1=O (stereo partly specified) | -0.518
C=C(/C=C\CNS(=O)(=O)c1ccc(C)cc1)[C@H](O)[C@H]1CCCN1S(=O)(=O)c1ccccc1[N+](=O)[O-] | -0.635
C[C@]1(C(=O)O)c2ccccc2C(=O)N(Cc2cc(C(F)(F)F)cc(C(F)(F)F)c2)[C@H]1c1ccc(CO)cc1 | -0.557
COC(=O)C(CC#Cc1ccc2c(c1)[C@]1(C(=O)N2)[C@H](c2ccc(OCCO)cc2)N2[C@H](c3ccccc3)[C@H](c3ccccc3)OC(=O)[C@H]2[C@@H]1C(N)=O)C(=O)OC | -0.729
CN1C(=O)C2C=CC(C(O)c3ccc(I)cc3)N(N(c3ccccc3)c3ccccc3)C2C1=O (stereo unspecified) | -0.62
COc1ccc([Si](C)(C)[C@@H]2[C@@H](CC(=O)N(CCO)Cc3ccccc3)O[C@]3(C(=O)N(Cc4cccc(I)c4)c4ccccc43)[C@H]2C)cc1 | -1.09
COc1ccc([Si](C)(C)[C@H]2[C@H](CC(=O)N3CCC[C@H]3CO)O[C@@]3(C(=O)N(Cc4cccc(N5CCCCC5=O)c4)c4ccccc43)[C@@H]2C)cc1 | 0.239
O=C1C2C=CC(C(O)C3CCCCC3)N(Nc3ccccc3F)C2C(=O)N1c1ccccc1 (stereo unspecified) | -0.112
C=C(COC)/C(=C/C[C@@H](OC(C)=O)c1cccc(OCCO)c1)c1cnc2ccccc2c1 | 0.37
COC(=O)C1=CC(c2ccc(CO)cc2)=CC(C2CC2)N(Cc2cc3c(cc2Br)OCO3)C=C1C(=O)OC (stereo unspecified) | -0.0232

Compound | z-score
O=C/C=C/c1ccc(-c2ccccc2)cc1 | 0.252
COc1ccc(C(O)C2C=CC3C(=O)N(C)C(=O)C3N2Nc2ccccc2)cc1 (stereo unspecified) | -1.12
COCCOC(=O)N1C(=O)[C@@]2(c3cc(C#CCNC(N)=O)ccc31)[C@H](c1ccccc1OCCO)N1[C@H](c3ccccc3)[C@H](c3ccccc3)OC(=O)[C@H]1[C@@H]2C(=O)N1CCCCCCC1 | -0.396
CC1C2C(CCCO)=CC(C3C(=O)N(C(N)=O)C(=O)C23)N1Cc1cccc(OC(F)(F)F)c1 (stereo unspecified) | -0.846
CCCC=C(CCC)[C@@H](NC(=O)c1ccc(C(=O)OC)cc1)c1ccc(C(=O)OC)cc1 | -1.48
COc1ccc(C#Cc2ccc3c(c2)[C@]2(C(=O)N3)[C@H](c3ccccc3OCCO)N3[C@H](c4ccccc4)[C@H](c4ccccc4)OC(=O)[C@H]3[C@@H]2C(=O)NC[C@H](O)c2ccccc2)cc1 | -1.22
C=C(C(=O)CC[C@@H](OC(=O)c1ccccc1-c1ccccc1C(=O)O)c1cccc(OCCO)c1)C(C)C | 0.811
C[C@]1(C(=O)NC2CC2)c2ccccc2C(=O)N(Cc2cc(F)cc(C(F)(F)F)c2)[C@H]1c1ccc(CO)cc1 | -0.685
C=C(COC)C(=O)CC[C@H](OC(C)=O)c1ccccc1OCCO | 0.0878
CCOC(=O)C[C@H]1[C@H](OC(=O)Cc2ccc3c(c2)OCO3)[C@@H](NC(=O)CC(C)C)c2cc(OCCCO)ccc2N1C(=O)c1ccc2ccccc2n1 | 0.415
O=C1C[C@@](C(=O)NCC(F)(F)F)(c2ccc([N+](=O)[O-])cc2)[C@@H](c2ccc(CO)cc2I)N1CC12CC3CC(CC(C3)C1)C2 | -2.05
COc1cc(CO)cc(I)c1O[C@H]1C=C(C(=O)NCCO)C[C@@H](N(CCN2CCOCC2)C(=O)C2CCCO2)[C@@H]1O (stereo partly specified) | 1.51
O=C1C2C=CC(C(O)C(c3ccccc3)c3ccccc3)N(Nc3ccccc3F)C2C(=O)N1c1ccccc1 (stereo unspecified) | -0.486
COC(=O)C[C@H]1O[C@]2(C(=O)N(C)c3ccccc32)[C@@H](C)[C@@H]1[Si](C)(C)c1ccccc1 | -0.843
CC(C)(C)OC(=O)CC[C@]1(C(=O)N2CCOCC2)COC(c2ccc(OCCCO)cc2)=N1 | 0.204
C=C(CC1([C@@H](NP(=O)(c2ccccc2)c2ccccc2)[C@H]2C[C@@H]2CCCC)CC1)c1cccc(OC)c1 | -1.61
COc1ccc(C(=O)Nc2cccc(CN3C(=O)[C@]4(O[C@H](CC(=O)N(CCO)Cc5ccccc5)[C@@H]([Si](C)(C)c5ccc(OC)cc5)[C@@H]4C)c4ccccc43)c2)cc1 | -0.983
CC[C@@H](O[Si](C#C[Si](C(C)C)(C(C)C)C(C)C)(C(C)C)C(C)C)c1cn([C@H](CO)Cc2ccccc2)nn1 | -0.28
